# Test results as given in paper PMC9911399, “Two distinct binding modes provide the RNA-binding protein RbFox with extraordinary sequence specificity”.
# Substitutions are numbered along the chain they refer to; changes in the protein carry UniProt numbers. Over roughly 16,000 sequences, “ka relative to ugcaugu” has its median near 0.0091; the highest 2% begin near 0.032. The sample holds the highest values, similar sequences and a random draw of the others, so the mix is not that of the screen.
# T1: RBFOX1 RRM (Homo sapiens, UniProt Q9NWB1 109-208)
# T1 sequence: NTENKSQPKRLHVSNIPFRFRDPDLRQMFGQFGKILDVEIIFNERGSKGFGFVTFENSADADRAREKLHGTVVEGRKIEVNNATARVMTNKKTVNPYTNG
# B1: UAACAUU (DNA:RNA)
# RNA: GGGAGACCGGAAUUCAGAUUGUCCUAACAUUUUAAAUCCCGUCGUAGCCACCA
# DNA 1: CAATCTGAATTCCGGTCTCCC
# DNA 2: TGGTGGCTACGACGGGATT
# B2: UACAGUC (DNA:RNA)
# RNA: B1 RNA with A27C, C28A, A29G, U31C
# DNA 1: CAATCTGAATTCCGGTCTCCC
# DNA 2: TGGTGGCTACGACGGGATT
# B3: AGCAGAA (DNA:RNA)
# RNA: GGGAGACCGGAAUUCAGAUUGUCCAGCAGAAUUAAAUCCCGUCGUAGCCACCA
# DNA 1: CAATCTGAATTCCGGTCTCCC
# DNA 2: TGGTGGCTACGACGGGATT
# B4: GGAUGAC (DNA:RNA)
# RNA: B3 RNA with A25G, C27A, A28U, A31C
# DNA 1: CAATCTGAATTCCGGTCTCCC
# DNA 2: TGGTGGCTACGACGGGATT
# B5: GGCAUGA (DNA:RNA)
# RNA: B3 RNA with A25G, G29U, A30G
# DNA 1: CAATCTGAATTCCGGTCTCCC
# DNA 2: TGGTGGCTACGACGGGATT
# B6: GGAUGGA (DNA:RNA)
# RNA: B3 RNA with A25G, C27A, A28U, A30G
# DNA 1: CAATCTGAATTCCGGTCTCCC
# DNA 2: TGGTGGCTACGACGGGATT
# B7: GCAUGAU (DNA:RNA)
# RNA: B3 RNA with A25G, G26C, C27A, A28U, A31U
# DNA 1: CAATCTGAATTCCGGTCTCCC
# DNA 2: TGGTGGCTACGACGGGATT
# B8: GCAUUCA (DNA:RNA)
# RNA: B3 RNA with A25G, G26C, C27A, A28U, G29U, A30C
# DNA 1: CAATCTGAATTCCGGTCTCCC
# DNA 2: TGGTGGCTACGACGGGATT
# B9: GCAUGGA (DNA:RNA)
# RNA: B3 RNA with A25G, G26C, C27A, A28U, A30G
# DNA 1: CAATCTGAATTCCGGTCTCCC
# DNA 2: TGGTGGCTACGACGGGATT
# B10: GCAUAAU (DNA:RNA)
# RNA: B1 RNA with U25G, A26C, C28U, U30A
# DNA 1: CAATCTGAATTCCGGTCTCCC
# DNA 2: TGGTGGCTACGACGGGATT
# B11: GCAUGAC (DNA:RNA)
# RNA: B3 RNA with A25G, G26C, C27A, A28U, A31C
# DNA 1: CAATCTGAATTCCGGTCTCCC
# DNA 2: TGGTGGCTACGACGGGATT
# B12: GCAUUUU (DNA:RNA)
# RNA: B1 RNA with U25G, A26C, C28U, A29U
# DNA 1: CAATCTGAATTCCGGTCTCCC
# DNA 2: TGGTGGCTACGACGGGATT
# B13: GUAUGAC (DNA:RNA)
# RNA: B3 RNA with A25G, G26U, C27A, A28U, A31C
# DNA 1: CAATCTGAATTCCGGTCTCCC
# DNA 2: TGGTGGCTACGACGGGATT
# B14: GGCAUAA (DNA:RNA)
# RNA: B3 RNA with A25G, G29U
# DNA 1: CAATCTGAATTCCGGTCTCCC
# DNA 2: TGGTGGCTACGACGGGATT
# B15: GUCAUGA (DNA:RNA)
# RNA: B3 RNA with A25G, G26U, G29U, A30G
# DNA 1: CAATCTGAATTCCGGTCTCCC
# DNA 2: TGGTGGCTACGACGGGATT
# B16: CCUUGGG (DNA:RNA)
# RNA: B3 RNA with A25C, G26C, C27U, A28U, A30G, A31G
# DNA 1: CAATCTGAATTCCGGTCTCCC
# DNA 2: TGGTGGCTACGACGGGATT
# B17: CGCCUAC (DNA:RNA)
# RNA: B3 RNA with A25C, A28C, G29U, A31C
# DNA 1: CAATCTGAATTCCGGTCTCCC
# DNA 2: TGGTGGCTACGACGGGATT
# B18: AUGAUGU (DNA:RNA)
# RNA: B3 RNA with G26U, C27G, G29U, A30G, A31U
# DNA 1: CAATCTGAATTCCGGTCTCCC
# DNA 2: TGGTGGCTACGACGGGATT
# B19: GGAUGAG (DNA:RNA)
# RNA: B3 RNA with A25G, C27A, A28U, A31G
# DNA 1: CAATCTGAATTCCGGTCTCCC
# DNA 2: TGGTGGCTACGACGGGATT
# B20: GCAUGAG (DNA:RNA)
# RNA: B3 RNA with A25G, G26C, C27A, A28U, A31G
# DNA 1: CAATCTGAATTCCGGTCTCCC
# DNA 2: TGGTGGCTACGACGGGATT
# B21: GUAUGUA (DNA:RNA)
# RNA: B3 RNA with A25G, G26U, C27A, A28U, A30U
# DNA 1: CAATCTGAATTCCGGTCTCCC
# DNA 2: TGGTGGCTACGACGGGATT
# B22: GCCAUGA (DNA:RNA)
# RNA: B3 RNA with A25G, G26C, G29U, A30G
# DNA 1: CAATCTGAATTCCGGTCTCCC
# DNA 2: TGGTGGCTACGACGGGATT
# B23: GUAUGAG (DNA:RNA)
# RNA: B3 RNA with A25G, G26U, C27A, A28U, A31G
# DNA 1: CAATCTGAATTCCGGTCTCCC
# DNA 2: TGGTGGCTACGACGGGATT
# B24: GCAUAGA (DNA:RNA)
# RNA: B1 RNA with U25G, A26C, C28U, U30G, U31A
# DNA 1: CAATCTGAATTCCGGTCTCCC
# DNA 2: TGGTGGCTACGACGGGATT
# B25: GCAUUGA (DNA:RNA)
# RNA: B3 RNA with A25G, G26C, C27A, A28U, G29U, A30G
# DNA 1: CAATCTGAATTCCGGTCTCCC
# DNA 2: TGGTGGCTACGACGGGATT
# B26: CGCAUGA (DNA:RNA)
# RNA: B3 RNA with A25C, G29U, A30G
# DNA 1: CAATCTGAATTCCGGTCTCCC
# DNA 2: TGGTGGCTACGACGGGATT
# B27: GCAUGAA (DNA:RNA)
# RNA: B3 RNA with A25G, G26C, C27A, A28U
# DNA 1: CAATCTGAATTCCGGTCTCCC
# DNA 2: TGGTGGCTACGACGGGATT
# B28: GCAUGUA (DNA:RNA)
# RNA: B3 RNA with A25G, G26C, C27A, A28U, A30U
# DNA 1: CAATCTGAATTCCGGTCTCCC
# DNA 2: TGGTGGCTACGACGGGATT
# B29: GCAUAUA (DNA:RNA)
# RNA: B1 RNA with U25G, A26C, C28U, U31A
# DNA 1: CAATCTGAATTCCGGTCTCCC
# DNA 2: TGGTGGCTACGACGGGATT
# B30: GCAUAAA (DNA:RNA)
# RNA: B3 RNA with A25G, G26C, C27A, A28U, G29A
# DNA 1: CAATCTGAATTCCGGTCTCCC
# DNA 2: TGGTGGCTACGACGGGATT
# B31: AAUAAUA (DNA:RNA)
# RNA: B3 RNA with G26A, C27U, G29A, A30U
# DNA 1: CAATCTGAATTCCGGTCTCCC
# DNA 2: TGGTGGCTACGACGGGATT
# Target: T1, RBFOX1 RRM
# Experiment: EMSA; HiTS-Eq, 1 nM pool, 10 min; buffer printed only for the single-RNA assays: 10 mM Tris pH 7.5, 150 mM NaCl, 3.4 mM EDTA, 0.001% NP-40, 30 C
# Conditions: tags: His6 N-terminal (pET28a); label: 5' 32P
# Procedure, shortened: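 A pool of RNA with 7 randomized nucleotides, 5′-radiolabelled and with DNA-annealed flanks, was equilibrated at 1 nM for 10 min in 50 µL with purified RbFox RRM, wild type or mutant, across increasing protein concentrations. Free RNA was separated by 8% native PAGE, excised, reverse-transcribed, barcoded by PCR and sequenced. Relative association constants were obtained from read-count changes of each RNA species versus the control reaction and normalised to the cognate motif.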
row,Binder,binding signal
1,B1,0.00574 KA relative to UGCAUGU
2,B2,0.00675 KA relative to UGCAUGU
3,B3,0.00732 KA relative to UGCAUGU
4,B4,0.015 KA relative to UGCAUGU
5,B5,0.156 KA relative to UGCAUGU
6,B6,0.0107 KA relative to UGCAUGU
7,B7,0.626 KA relative to UGCAUGU
8,B8,0.00789 KA relative to UGCAUGU
9,B9,0.0333 KA relative to UGCAUGU
10,B10,0.00163 KA relative to UGCAUGU
11,B11,0.599 KA relative to UGCAUGU
12,B12,0.0088 KA relative to UGCAUGU
13,B13,0.0127 KA relative to UGCAUGU
14,B14,0.00272 KA relative to UGCAUGU
15,B15,0.0126 KA relative to UGCAUGU
16,B16,0.00389 KA relative to UGCAUGU

row,Binder,binding signal
1,B17,0.00556 KA relative to UGCAUGU
2,B18,0.0132 KA relative to UGCAUGU
3,B19,0.0205 KA relative to UGCAUGU
4,B20,0.684 KA relative to UGCAUGU
5,B21,0.0125 KA relative to UGCAUGU
6,B22,0.0124 KA relative to UGCAUGU
7,B23,0.0141 KA relative to UGCAUGU
8,B24,0.0137 KA relative to UGCAUGU
9,B25,0.0124 KA relative to UGCAUGU
10,B26,0.67 KA relative to UGCAUGU
11,B27,0.594 KA relative to UGCAUGU
12,B28,0.473 KA relative to UGCAUGU
13,B29,0.0014 KA relative to UGCAUGU
14,B30,0.00438 KA relative to UGCAUGU
15,B31,0.000771 KA relative to UGCAUGU
